The values below come from article PMC12751014, “Non-Catalytic Inhibitors of the p38/MK2 Interface: Repurposing Approved Drugs to Target Neuroinflammation in Alzheimer’s Disease” (Journal of Medicinal Chemistry, 2025).

Hit rate of the full screen: of about 1,900 compounds, about 50 (3%) showed an effect of 50% or more. The sample holds strong results, similar compounds and a random draw of the others, so the mix is not that of the screen. *1 amine or outer side, *2 acyl side, *3 side chain or, on linkers, in order; H or OH if unused. Where a SMILES comes first, the peptide text is derived from it. Bridges are numbered along the chain shown (N, C = ends). [ ]: non-standard residue; d: D form. The star is where a group is joined. ξ: configuration not given here. pTerphenylCO(4''-OnC5H11) = CCCCCOc1ccc(-c2ccc(-c3ccc(C(=O)*)cc3)cc2)cc1; ξOrn(4,5-diOH) = O=C(C(CC(O)C(O)N[*:3])N[*:1])[*:2]; ξhTyr(βξ-OH,γξ-OH) = NC(C(=O)O)C(O)C(O)c1ccc(O)cc1; ξPro(3ξ-OH,4ξ-Me) = CC1CNC(C(=O)O)C1O; Hyp = O=C(O)[CH]1C[CH](O)CN1

Sequence of p38/MK2 protein–protein interaction (VF-p38α / GST-MK2) (Q16539 2-360 limits assumed): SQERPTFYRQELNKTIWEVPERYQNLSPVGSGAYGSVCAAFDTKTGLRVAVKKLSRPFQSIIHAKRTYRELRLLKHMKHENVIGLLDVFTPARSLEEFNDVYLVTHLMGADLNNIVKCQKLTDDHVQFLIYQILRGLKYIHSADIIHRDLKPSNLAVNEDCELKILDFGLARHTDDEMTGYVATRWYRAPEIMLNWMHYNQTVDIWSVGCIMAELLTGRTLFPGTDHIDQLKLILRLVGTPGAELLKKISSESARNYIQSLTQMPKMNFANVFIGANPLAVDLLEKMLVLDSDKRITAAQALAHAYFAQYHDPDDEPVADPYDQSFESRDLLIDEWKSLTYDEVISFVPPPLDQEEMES

The assay concerns the target p38/MK2 protein–protein interaction (VF-p38α / GST-MK2) (Homo sapiens, UniProt Q16539). Description: primary screen, percent of control activity; higher = less effect of the substance. Details: species or system HEK293T cell lysate transfected with VF-p38α and GST-MK2; unclear (methods say 'quintuplet replicates'). As to the method:
The TR-FRET assay was conducted in a 1536-well plate (Corning, catalog no. 3724) with HEK293T cell lysate transfected with VF-p38α and GST-MK2. Cell-lysate concentration was optimized with a titration experiment. Anti-Flag-Tb and anti-GST-d2 antibodies (Revvity, catalog no. 61FGBTLB) were used to couple p38α and MK2, respectively. A multiple-drop Combi dispenser (Thermo Scientific) combined reaction mixtures in quintuplet replicates. The TR-FRET signals were measured using a BMG Labtech PHERAstar FSX plate reader and normalized to the percent of DMSO control.
`CCCCCC=CCC=CCCCCCCCC(=O)OC(COC(=O)CCCCCCCCCCCCCCC)COP(=O)([O-])OCC[N+](C)(C)C` (stereo not drawn) yielded a Pct of control of 95.3%.

In turn, `Cc1onc(-c2ccccc2)c1-c1ccc(S(N)(=O)=O)cc1` yielded a Pct of control of 91.8%.

As to `O=C1C(Cl)=C(N2CCOCC2)C(=O)N1c1ccc(Cl)c(Cl)c1`, the Pct of control is 35.9%.

Consider `COc1ccc(C2=NC(c3ccc(Cl)cc3)C(c3ccc(Cl)cc3)N2C(=O)N2CCNC(=O)C2)c(OC(C)C)c1` (stereo not drawn) [S8065], for which the Pct of control came to 100%.

The compound `O=c1c(-c2ccc(O)cc2)coc2cc(O)cc(O)c12` had a Pct of control of 102%.

The compound `CCCCCCCCc1ccc(CCC(N)(CO)CO)cc1.Cl` showed a Pct of control of 203%.

Consider `Cc1cc(NC(=O)Nc2ccc(N(C)C)cc2)c2cc(F)cc(F)c2n1`, for which the Pct of control is 89.3%.

`Cl.c1ccc2c(CC3=NCCN3)cccc2c1` displayed a Pct of control of 94.8%.

Take `CC(=Cc1ccc(C(=O)O)cc1)c1ccc2c(c1)C(C)(C)CCC2(C)C`: the Pct of control is 78.8%.

`CCn1cc(C(=O)O)c(=O)c2ccc(C)nc21`: the Pct of control is 103%.

The compound `O=C(c1ccccc1)c1ccc2n1CCC2C(=O)O` (stereo not drawn) registered a Pct of control of 97.5%.

`O=C1Nc2ccc(I)cc2C1=Cc1cc(Br)c(O)c(Br)c1` came in with a Pct of control of 43.6%.

Regarding `Cc1cc(NC(=O)c2cccc(NC(=O)C=CCN(C)C)c2)ccc1Nc1nccc(-c2cccnc2)n1`, the Pct of control was found to be 80.7%.

The compound `CCCNC(C)C(=O)Nc1c(C)csc1C(=O)OC.Cl` (stereo not drawn) gave a Pct of control of 99.8%.

In turn, `CC(C)Cc1ccc(C(C)C(=O)O)cc1` (stereo not drawn) displayed a Pct of control of 93%.

In turn, `O=C(C=Cc1cccc(S(=O)(=O)Nc2ccccc2)c1)NO` had a Pct of control of 103%.

Take `CCCNC(C)C(=O)Nc1ccccc1C` (stereo not drawn): the Pct of control is 96.3%.

With `CN(CC(=O)N(Cc1ccc(C2CCCCC2)cc1)c1ccc(C(=O)O)cc1)S(=O)(=O)c1c(F)c(F)c(F)c(F)c1F`, the Pct of control is recorded as 24.1%.

`Oc1c(Br)cc(Br)c2cccnc12` gave a Pct of control of 104%.

`Cc1cccc(C)c1NC(=O)C1CCCCN1C.Cl` (stereo not drawn) had a Pct of control of 95.5%.

As to `Cc1cc(Nc2ncnc3ccc(-c4ccc(CNCCS(C)(=O)=O)o4)cc23)ccc1Oc1ccn2ncnc2c1`, the Pct of control was determined as 24.2%.

Compound `CCCCCCOC(=O)N=C(N)c1ccc(NCc2nc3cc(C(=O)N(CCC(=O)OCC)c4ccccn4)ccc3n2C)cc1` gave a Pct of control of 94.2%.

`CCc1oc2ccccc2c1C(=O)c1cc(Br)c(O)c(Br)c1` returned a Pct of control of 103%.

As to `NNC(=O)c1ccncc1`, the Pct of control is on record as 86.5%.

The compound `CC1(C)CCC2=C(O1)c1ccccc1C(=O)C2=O` showed a Pct of control of 102%.

`Cc1cc(-c2ncc(CC(=O)Nc3ccc(-c4cnccn4)cn3)cc2C)ccn1` registered a Pct of control of 98%.

As for `Cc1cc2c(cc1S(N)(=O)=O)S(=O)(=O)CCC2`, the Pct of control is recorded as 94.1%.

Compound `COc1ccc(-c2cnc3c(-c4cccc5ncccc45)cnn3c2)cc1` returned a Pct of control of 23.2%.

As to `O=P1(NCCCl)OCCCN1CCCl` (stereo not drawn), the Pct of control came out at 91.1%.

Compound `Br.CN1C2CC(OC(=O)C(CO)c3ccccc3)CC1C1OC12` (stereo not drawn) gave a Pct of control of 98.3%.

On to `O=C(O)c1ccc(N2C(=O)C(=Cc3ccc(-c4ccc([N+](=O)[O-])cc4)o3)C=C2c2ccccc2)cc1`, for which the Pct of control is on record as 24.8%.

Regarding `Cc1c(CN2CCN(C(=O)C(C)O)CC2)sc2c(N3CCOCC3)nc(-c3cnc(N)nc3)nc12` (stereo not drawn), the Pct of control is given as 96.8%.

For the compound `CCCCCOc1ccc(-c2ccc(-c3ccc(C(=O)NC4CC(O)C(O)NC(=O)C5C(O)C(C)CN5C(=O)C(C(C)O)NC(=O)C(C(O)C(O)c5ccc(O)cc5)NC(=O)C5CC(O)CN5C(=O)C(C(C)O)NC4=O)cc3)cc2)cc1` (stereo not drawn) ({pTerphenylCO(4''-OnC5H11)}-[ξOrn(4,5-diOH)]T[Hyp][ξhTyr(βξ-OH,γξ-OH)]T[ξPro(3ξ-OH,4ξ-Me)]; lactam 1-C; configuration not given here), the Pct of control is reported as 11.4%.

On to `COc1cc(OC)c(OC)cc1C=O`, for which the Pct of control came to 91.5%.

The compound `CC1(COc2ccc3c(c2)ncn3-c2ccc3cccc(N4CCC(N)CC4)c3n2)COC1` had a Pct of control of 47.3%.

Consider `COc1ccc(C2C(=O)c3ccccc3C2=O)cc1`, for which the Pct of control amounted to 93.2%.

As to `CC12CC3CC(C)(C1)CC(N)(C3)C2.Cl`, the Pct of control was 94.2%.

`O=C(Nc1ccncc1)c1cc([N+](=O)[O-])ccc1Cl` showed a Pct of control of 103%.

As to `COc1cccc2c1C(=O)c1c(O)c3c(c(O)c1C2=O)CC(O)(C(=O)CO)CC3OC1CC(N)C(OC2CCCCO2)C(C)O1` (stereo not drawn), the Pct of control is recorded as 56.6%.

On to `COc1ccccc1N1CCN(CCN(C(=O)C2CCCCC2)c2ccccn2)CC1.O=C(O)C=CC(=O)O`, for which the Pct of control amounted to 97.5%.

`O=S(=O)(CC1CS1)c1ccc(Oc2ccccc2)cc1` (stereo not drawn): the Pct of control is reported as 95%.

In turn, `c1ccc(Cn2c(-c3ccc(OCC(C4CCNCC4)n4c(-c5ccccc5)nc5ccccc54)cc3)nc3ccccc32)cc1` (stereo not drawn) yielded a Pct of control of 21.2%.

`Cc1cnc(NC(=O)Nc2cc(Br)c(C)cc2OCC2CNCCO2)cn1` (stereo not drawn) showed a Pct of control of 73.3%.

In turn, `Cc1c(Cl)cccc1Nc1ccccc1C(=O)O` registered a Pct of control of 99.2%.

Take `CNC(=O)c1cc(Oc2ccc(NC(=O)Nc3ccc(Cl)c(C(F)(F)F)c3)cc2)ccn1.Cc1ccc(S(=O)(=O)O)cc1`: the Pct of control was 69.1%.

Regarding `NC(N)=NS(=O)(=O)c1ccc(N)cc1`, the Pct of control was 105%.

As for `NC(=O)Nc1cc(-c2cccc(F)c2)sc1C(=O)NC1CCCNC1` (stereo not drawn), the Pct of control turned out to be 74.3%.

Compound `CC(C)NC[C@H](O)COc1ccc(CCOCC2CC2)cc1.Cl` [S4085] gave a Pct of control of 94.4%.
